The values below come from PubChem BioAssay.

Records with an inconclusive call do not appear. The source made the active and inactive calls.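 Rule for the calls, unless noted: active = compound raises GLP1 secretion from the human gut endocrine cells, with no numeric limit stated; inactive = the rest.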

The term inhibition denotes the relative decrease from the control value, in per cent. A word on the AC50: it is the concentration at which the activity in the assay is half-maximal.

Experiment [1] is described as follows: stimulators of insulin release from INS-1E, primary screen, cell-based, 5 mM glucose, NPC library (AID 1117329;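 active = compound raises insulin release from rat beta cells at 5 mM glucose, no numeric limit stated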). The conditions noted are these: rat INS-1E insulin secretion, at 10 µM, stronger effect = higher value.
The nature of experiment [2]: growth inhibition of GSK3B-pretreated HCT116 cells – cell-based, CellTiter-Glo, 0.2 to 20 µM (AID 1117336;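 active = compounds lowering colon cancer cell viability after pretreatment blocking the GSK3B kinase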). To be noted: HCT116 viability after GSK3B inhibitor, at 20 µM, stronger effect = higher value.
Experiment [3] can be described thus: inhibition of endothelial tube formation, primary screen, imaging, VEGF stimulated, CD31 staining, tube area, NPC library (AID 1117340;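 active = compound that reduces growth-factor-driven endothelial tube area in a mixed cell culture, no cutoff stated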). To be noted: VEGF-stimulated ADSC/ECFC co-culture, at 10 µM, stronger effect = higher value.
The nature of experiment [4]: glucagon-like peptide 1 release enhancers, primary assay, NCI-H716 cell line, NPC library (AID 1117341). To be noted: NCI-H716 cells, at 10 µM, stronger effect = higher value.
Experiment [5] is described as follows: HCT116 colon cancer cell growth inhibition, primary screen, CellTiter-Glo luminescence, NPC library (AID 1117342;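 active = compounds that lower survival of HCT116 colon cancer cells in the luminescence readout, no numeric limit stated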). The conditions noted are these: at 20 µM (top of the series). (Cellular ATP, detected with luciferase, serves as a proxy for viable cell number.)
Experiment [6] is described as follows: CellTiter-Glo luminescent readout of SW480 viability loss, NPC library primary (AID 1117343;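 active = compounds that lower viability of the colon cancer cells in the luminescence readout, with no numeric limit stated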). To be noted: CellTiter-Glo luminescence; at 20 µM (top of the series).
Experiment [7] is described as follows: decreased DLD-1 cellular survival, CellTiter-Glo luminescent readout, NPC compound collection, primary HTS (AID 1117346;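 active = compounds that lower survival of DLD-1 colon cancer cells in the luminescence readout, no cutoff given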). The conditions noted are these: DLD-1 viability, CellTiter-Glo luminescence; at 20 µM (top of the series).
Experiment [8] deals with 6-phosphogluconate dehydrogenase, decarboxylating (Homo sapiens) (UniProt P52209). The experiment in a line: 6PGD enzyme inhibitors, primary screen, biochemical, human, recombinant enzyme, NADPH absorbance (AID 1159550;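 active = at least 20% inhibition of 6-phosphogluconate dehydrogenase activity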). To be noted: recombinant 6PGD, NADPH absorbance 341 nm; at 10 µM; stronger effect = higher value.
Experiment [9] can be described thus: differential killing of epithelial or mesenchymal cells, primary screen, imaging, PC-3E GFP, TEM4-18 mCherry, co-culture (AID 1345086;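 active = compounds killing one labelled cell type while sparing the other, by normalised counts and ratio limits, not self-fluorescent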;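 for all read-outs here: cells exposed to compound for 72 h before imaging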;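 for red/green cell ratio (normalised): normalised mesenchymal count divided by normalised epithelial count so high means epithelial killing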). The conditions noted are these: imaging cell counts, at 1 µM; for red/green cell ratio (normalised): actives lie on both sides, counts scaled to control wells, 1 = unselective.
Experiment [10] is described as follows: growth inhibition of DIPG glioma cells, dose response, cell-based, SU-DIPG-XVII, MIPE5.0, CellTiter-Glo, qHTS (AID 1347060; cut-off not given, nearly all actives have AC50 up to about 26 µM;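 for AC50: cells exposed to compound for 48 hours before viability readout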). To be noted: SU-DIPG-XVII viability, CellTiter-Glo ATP luminescence.
Experiment [11] in a line: growth inhibition of DIPG glioma cells, dose response, cell-based, JHH-DIPG-1, MIPE4.0, CellTiter-Glo, qHTS (AID 1347062; cut-off not given, nearly all actives have AC50 up to about 27 µM;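 for AC50: cells exposed to compound for two days before readout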). To be noted: JHH-DIPG-1 viability, CellTiter-Glo ATP luminescence.
A short description of experiment [12]: growth inhibition of DIPG glioma cells, dose response, cell-based, SU-DIPG-IV, MIPE4.0, CellTiter-Glo, qHTS (AID 1347063; cut-off not given, nearly all actives have AC50 up to about 30 µM;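 note: compound exposure lasted 48 hours before the viability readout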). The conditions noted are these: SU-DIPG-IV viability, CellTiter-Glo ATP luminescence.
Experiment [13] in a line: growth inhibition of DIPG glioma cells, dose response, cell-based, SU-DIPG-XIII, MIPE5.0, CellTiter-Glo, qHTS (AID 1347064; cut-off not given, nearly all actives have AC50 up to about 23 µM;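 for AC50: cells exposed to compound for 48 hours before the viability read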). To be noted: SU-DIPG-XIII viability, CellTiter-Glo ATP luminescence.
Experiment [14] can be described thus: growth inhibition of DIPG glioma cells, dose response, cell-based, SU-DIPG-XIII, MIPE4.0, CellTiter-Glo, qHTS (AID 1347061; cut-off not given, nearly all actives have AC50 up to about 37 µM;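 note: cells exposed to compound for 48 hours before readout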). To be noted: SU-DIPG-XIII viability, CellTiter-Glo ATP luminescence.
The mark [15] stands for this setting: measured here: epithelial PC-3E GFP cell survival.
[16] abbreviates: measured here: mesenchymal TEM4-18 mCherry cell survival.

Sequence of 6-phosphogluconate dehydrogenase, decarboxylating (Homo sapiens) (P52209 whole entry, looked up): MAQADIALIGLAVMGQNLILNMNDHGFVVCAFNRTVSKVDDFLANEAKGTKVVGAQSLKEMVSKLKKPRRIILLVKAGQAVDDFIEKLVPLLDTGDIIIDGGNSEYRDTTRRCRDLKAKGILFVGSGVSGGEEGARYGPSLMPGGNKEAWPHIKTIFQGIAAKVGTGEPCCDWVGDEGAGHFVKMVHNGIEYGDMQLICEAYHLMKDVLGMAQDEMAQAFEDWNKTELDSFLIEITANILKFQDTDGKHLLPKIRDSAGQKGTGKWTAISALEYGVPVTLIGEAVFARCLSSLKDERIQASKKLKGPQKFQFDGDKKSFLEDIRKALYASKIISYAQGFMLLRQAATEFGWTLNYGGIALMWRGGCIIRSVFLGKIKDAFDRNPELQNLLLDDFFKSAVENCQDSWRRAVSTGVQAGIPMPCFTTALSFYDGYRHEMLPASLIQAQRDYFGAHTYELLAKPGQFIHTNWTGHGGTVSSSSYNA

On to `Cc1ccc(C(C)C)cc2c(C)ccc1-2`, for which, in experiment [1], the insulin secretion stimulation is -0.7% (inactive). Further, the viability decrease in experiment [2] was -28.6% (inactive). Moreover, in experiment [3], the tube area decrease is 15.5% (inactive). In addition, in [4], the GLP1 secretion stimulation is -6.3% (inactive). Besides, the inhibition of viability in experiment [5] was 5.77% (inactive). The viability decrease (inhibition) in experiment [6] is -9.4% (inactive); in experiment [7], -6.8% (inactive). Also, the inhibition in [8] is -19.1% (inactive). Moreover, in experiment [9], the red/green cell ratio (normalised) was 0.74 (inactive). Also, the normalised cell number in experiment [9] (setting [15]) amounted to 1.25; in [9] (setting [16]), 0.92.

As to `C1CCC(C(CC2CCCCN2)C2CCCCC2)CC1` (stereo unspecified), in experiment [1], the insulin secretion stimulation is 7.6% (inactive). Further, the viability decrease in experiment [2] was 101% (active). The tube area decrease in experiment [3] is 9.8% (inactive). Besides, the GLP1 secretion stimulation in [4] is 4.9% (inactive). In [5], the inhibition of viability was 100% (active). In addition, the viability decrease (inhibition) in [6] was 120% (active); in experiment [7], 103% (active). In experiment [8], the inhibition is 12.3% (inactive). Besides, in [9], the red/green cell ratio (normalised) was 0.98 (inactive). Besides, the normalised cell number was 1.13 in [9] (setting [15]) and 1.11 in experiment [9] (setting [16]). Besides, the AC50 is 7.42 µM (active) in [10], 9.35 µM (active) in experiment [11], 20.9 µM (active) in [12] and 11.8 µM (active) in experiment [13].

On to `NCC1CCC(C(=O)O)CC1` (stereo unspecified), for which, in [1], the insulin secretion stimulation is -1.6% (inactive). In addition, the viability decrease in experiment [2] was -8.4% (inactive). In experiment [3], the tube area decrease is 25.3% (inactive). Also, the GLP1 secretion stimulation in experiment [4] is 0.1% (inactive). Also, the inhibition of viability in experiment [5] is -10.3% (inactive). For the same molecule, the viability decrease (inhibition) was 2.1% (inactive) in experiment [6] and -6% (inactive) in experiment [7]. For the same molecule, the inhibition in [8] was 7.43% (inactive). Besides, in experiment [9], the red/green cell ratio (normalised) is 1.26 (inactive). The normalised cell number was determined as 1 in [9] (setting [15]) and 1.27 in experiment [9] (setting [16]). Moreover, the molecule was classed as inactive in experiment [10], in experiment [14], in [11] and in experiment [12].

As to `NC(=O)c1ncn([C@@H]2O[C@H](CO)[C@@H](O)[C@H]2O)n1`, in experiment [1], the insulin secretion stimulation was 0% (inactive). Moreover, the viability decrease in [2] was -32.4% (inactive). Moreover, the tube area decrease in [3] was 25.6% (inactive). The GLP1 secretion stimulation in experiment [4] is 0.7% (inactive). Besides, the inhibition of viability in experiment [5] was -15.3% (inactive). Moreover, the values for the viability decrease (inhibition) in [6] and in [7] were -29.6% (inactive) and 11.6% (inactive), respectively. In addition, in [8], the inhibition is 16.1% (inactive). For the same molecule, the red/green cell ratio (normalised) in experiment [9] is 0.68 (inactive). The normalised cell number in experiment [9] (setting [15]) came to 1.31; in [9] (setting [16]), 0.89. In addition, the result in experiment [10], in experiment [14], in experiment [11] and in experiment [13] was inactive.

Take `O=C(NC(Cc1cc(=O)[nH]c2ccccc12)C(=O)O)c1ccc(Cl)cc1` (stereo unspecified): the insulin secretion stimulation in experiment [1] is 2.6% (inactive). Besides, the viability decrease in experiment [2] is -6.2% (inactive). Further, the tube area decrease in experiment [3] was 19.9% (inactive). Moreover, the GLP1 secretion stimulation in experiment [4] was -0.3% (inactive). Also, in [5], the inhibition of viability is 3.17% (inactive). The viability decrease (inhibition) was 22.7% (inactive) in [6] and -11.3% (inactive) in [7]. In addition, in experiment [8], the inhibition is 4.66% (inactive). Further, in experiment [9], the red/green cell ratio (normalised) was 1.12 (inactive). The normalised cell number in experiment [9] (setting [15]) was 0.89; in experiment [9] (setting [16]) it was 0.99. The outcome in [10], in experiment [11], in experiment [12] and in experiment [13] was inactive.

Take `N[C@@H](Cc1ccc(O)c(O)c1)C(=O)O`: the insulin secretion stimulation in [1] is 2.9% (inactive). In addition, the viability decrease in experiment [2] was 68.9% (active). The tube area decrease in experiment [3] was -13.9% (inactive). In [4], the GLP1 secretion stimulation is 1.9% (inactive). The inhibition of viability in experiment [5] is 49.9% (inactive). In addition, the results for the viability decrease (inhibition) in [6] and in experiment [7] were 66.7% (active) and 47.5% (inactive), respectively. For the same molecule, in experiment [8], the inhibition was 2.07% (inactive). The red/green cell ratio (normalised) in experiment [9] is 0.88 (inactive). The figures for the normalised cell number in experiment [9] (setting [15]) and in experiment [9] (setting [16]) were 1.01 and 0.89, respectively. The molecule was called inactive in [10], in experiment [14], in experiment [11] and in experiment [12].
